Laboratory results as given in PubChem BioAssay (Tox21).
Results filed as inconclusive are left out. Values without a mark were called inactive. Active and inactive are the calls of the source. Calls follow the shape of the dose curve; as a rule, active = well fitted cell-killing curve with a large enough effect in the repeat runs; inconclusive = weak or mixed curves, or effect the other way; inactive = no such curve, though single readings can be large or run the other way.

Assay: qHTS assay to identify aromatase inhibitors - cell viability counter screen (AID 743084);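 also: cells stimulated with testosterone during compound exposure; nearly all actives have a fitted effect of over 55% in size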
Conditions: MCF-7 aro ERE viability, CellTiter-Fluor, 24 h; series mostly up to 70.3 µM; activity change, negative = cytotoxicity: at the top concentration
% is scaled to controls: 0 for no effect and ±100 for the full control effect; potency is read from the fitted curve at half-maximal effect.

SMILES | activity change, negative = cytotoxicity | Potency
CC(C)c1ccc2c(C(C)C)cc(C(C)C)c(S(=O)(=O)O)c2c1 | -0.697% [at 95 µM] | –
Cc1cc(C)c(S(=O)(=O)O)cc1N=Nc1cc(S(=O)(=O)O)c2ccccc2c1O | – | 24.3 µM (active)
OCCC1CCCCN1 (centres undefined) | -1.87% [at 95 µM] | –
CC1(C)CCC(C)(C)c2cc(NC(=O)c3ccc(C(=O)O)cc3)ccc21 | -10.7% | –
CC/C(=C\C(=N/O)C(N)=O)C(C)[N+](=O)[O-] (centres undefined) | 15.9% | –
CC(=O)N(O)CCCCCNC(=O)CCC(=O)N(O)CCCCCNC(=O)CCC(=O)N(O)CCCCCN | 9.55% [at 32.5 µM] | –
Cl/C(=C\n1cncn1)c1ccc(Cl)cc1Cl | -0.64% | –
CC(C)CC=O | -2.37% | –
CCCCCCCCCO | 4.3% | –
CN(C)CCCOc1nn(Cc2ccccc2)c2ccccc12 | -7.72% [at 32.5 µM] | –
FC(F)(F)C(F)(F)C(F)(F)C(F)(F)C(F)(F)C(F)(F)CCI | -0.396% | –
CN1CCC(=C2c3ccccc3C=Cc3ccccc32)CC1 | -14% | –
O=C(Cl)c1c(Cl)cccc1Cl | 3.12% [at 95 µM] | –
CC(=O)CC(=O)c1ccccc1 | -8.34% [at 95 µM] | –
CC(=O)O[C@@H]1C(=O)O[C@@H]2[C@H]1OC(=O)[C@@H]2OC(C)=O | -4.33% | –
CC1=CCC(C(C)C)C=C1 (centres undefined) | -2.83% | –
C#CCOC(=O)[C@@H](C)Oc1ccc(Oc2ncc(Cl)cc2F)cc1 | -1.25% | –
O=C(Nc1ccccc1)OCC(CN1CCCCC1)OC(=O)Nc1ccccc1 (centres undefined) | -8.33% [at 32.5 µM] | –
CCOC(=O)C1=NN(c2ccccc2)C(=O)C1 | -0.0283% | –
CCCCCCOC(=O)CCC | -15.3% | –

SMILES | activity change, negative = cytotoxicity | Potency
CCCCCc1ccc(N)cc1 | 10.4% | –
CN1CCN(C2=Nc3ccccc3Sc3ccc(Cl)cc32)CC1 | -29.5% | –
O=C(CCN1CCN2CCCC2C1)N1c2ccccc2Sc2ccc(Cl)cc21 (centres undefined) | -14.6% | –
CCN(CC)CCc1nc(-c2ccccc2)no1 | -5.9% [at 32.5 µM] | –
COCCO | 5.98% | –
CCCCCOC(=O)COc1cc(N2C(=O)C3=C(CCCC3)C2=O)c(F)cc1Cl | -9.39% | –
Nc1ccc(C(=O)Nc2ccccc2N)cc1 | -10.4% | –
O=C(O)Cc1sc(-c2ccccc2)nc1-c1ccc(Cl)cc1 | – | inactive
C[C@H](CCC(=O)O)[C@H]1CC[C@H]2[C@@H]3[C@H](O)C[C@@H]4C[C@H](O)CC[C@]4(C)[C@H]3CC[C@]12C | -6.51% [at 32.5 µM] | –
CN(C(=O)CCCOc1ccc2[nH]c(=O)ccc2c1)C1CCCCC1 | 0.49% | –
CN(c1nccc(=O)[nH]1)C1CCN(c2nc3ccccc3n2Cc2ccc(F)cc2)CC1 | -0.709% | –
CC(C)CCCCCCOC(=O)c1ccc(C(=O)OCCCCCCC(C)C)c(C(=O)OCCCCCCC(C)C)c1 | 10.9% | –
Cc1ccc2c(ccc3ccccc32)c1 | -0.85% [at 95 µM] | –
CCCCOC(=O)/C=C\C(=O)OCCCC | -21.3% [at 95 µM] | –
CN(C)CCCNCCCN | 0.0076% | –
OC(CCN1CCCCC1)(c1ccccc1)C1CCCCC1 (centres undefined) | -0.172% | –
CC(=O)[C@@]1(O)CC[C@H]2[C@@H]3C[C@H](C)C4=CC(=O)CC[C@]4(C)[C@H]3CC[C@@]21C | -8.6% | –
CC(C)(C)C(=O)OCOP(=O)(COCCn1cnc2c(N)ncnc21)OCOC(=O)C(C)(C)C | -15.4% | –
N#Cc1c(F)cccc1F | -1.14% | –
